Laboratory results taken from the supplement of paper PMC11732987, “Enantioselective OTUD7B fragment discovery through chemoproteomics screening and high-throughput optimisation” (Communications Chemistry, 2025).

Legend:
Test in all cases: log2 ratio of Biotin-Ahx-Ub-VS probe labelling (fragment/DMSO); higher = less target engagement (more negative = stronger competition), active = hit call of the paper (q ≤ 0.05, log2 ratio ≤ -1)
Conditions in all cases: compound concentration: 200 uM; treatment time: 3 h
[1] = molecular target: USP9X (UniProt Q93008)
Sequence of USP9X (Q93008 whole entry, the tested form may be a part): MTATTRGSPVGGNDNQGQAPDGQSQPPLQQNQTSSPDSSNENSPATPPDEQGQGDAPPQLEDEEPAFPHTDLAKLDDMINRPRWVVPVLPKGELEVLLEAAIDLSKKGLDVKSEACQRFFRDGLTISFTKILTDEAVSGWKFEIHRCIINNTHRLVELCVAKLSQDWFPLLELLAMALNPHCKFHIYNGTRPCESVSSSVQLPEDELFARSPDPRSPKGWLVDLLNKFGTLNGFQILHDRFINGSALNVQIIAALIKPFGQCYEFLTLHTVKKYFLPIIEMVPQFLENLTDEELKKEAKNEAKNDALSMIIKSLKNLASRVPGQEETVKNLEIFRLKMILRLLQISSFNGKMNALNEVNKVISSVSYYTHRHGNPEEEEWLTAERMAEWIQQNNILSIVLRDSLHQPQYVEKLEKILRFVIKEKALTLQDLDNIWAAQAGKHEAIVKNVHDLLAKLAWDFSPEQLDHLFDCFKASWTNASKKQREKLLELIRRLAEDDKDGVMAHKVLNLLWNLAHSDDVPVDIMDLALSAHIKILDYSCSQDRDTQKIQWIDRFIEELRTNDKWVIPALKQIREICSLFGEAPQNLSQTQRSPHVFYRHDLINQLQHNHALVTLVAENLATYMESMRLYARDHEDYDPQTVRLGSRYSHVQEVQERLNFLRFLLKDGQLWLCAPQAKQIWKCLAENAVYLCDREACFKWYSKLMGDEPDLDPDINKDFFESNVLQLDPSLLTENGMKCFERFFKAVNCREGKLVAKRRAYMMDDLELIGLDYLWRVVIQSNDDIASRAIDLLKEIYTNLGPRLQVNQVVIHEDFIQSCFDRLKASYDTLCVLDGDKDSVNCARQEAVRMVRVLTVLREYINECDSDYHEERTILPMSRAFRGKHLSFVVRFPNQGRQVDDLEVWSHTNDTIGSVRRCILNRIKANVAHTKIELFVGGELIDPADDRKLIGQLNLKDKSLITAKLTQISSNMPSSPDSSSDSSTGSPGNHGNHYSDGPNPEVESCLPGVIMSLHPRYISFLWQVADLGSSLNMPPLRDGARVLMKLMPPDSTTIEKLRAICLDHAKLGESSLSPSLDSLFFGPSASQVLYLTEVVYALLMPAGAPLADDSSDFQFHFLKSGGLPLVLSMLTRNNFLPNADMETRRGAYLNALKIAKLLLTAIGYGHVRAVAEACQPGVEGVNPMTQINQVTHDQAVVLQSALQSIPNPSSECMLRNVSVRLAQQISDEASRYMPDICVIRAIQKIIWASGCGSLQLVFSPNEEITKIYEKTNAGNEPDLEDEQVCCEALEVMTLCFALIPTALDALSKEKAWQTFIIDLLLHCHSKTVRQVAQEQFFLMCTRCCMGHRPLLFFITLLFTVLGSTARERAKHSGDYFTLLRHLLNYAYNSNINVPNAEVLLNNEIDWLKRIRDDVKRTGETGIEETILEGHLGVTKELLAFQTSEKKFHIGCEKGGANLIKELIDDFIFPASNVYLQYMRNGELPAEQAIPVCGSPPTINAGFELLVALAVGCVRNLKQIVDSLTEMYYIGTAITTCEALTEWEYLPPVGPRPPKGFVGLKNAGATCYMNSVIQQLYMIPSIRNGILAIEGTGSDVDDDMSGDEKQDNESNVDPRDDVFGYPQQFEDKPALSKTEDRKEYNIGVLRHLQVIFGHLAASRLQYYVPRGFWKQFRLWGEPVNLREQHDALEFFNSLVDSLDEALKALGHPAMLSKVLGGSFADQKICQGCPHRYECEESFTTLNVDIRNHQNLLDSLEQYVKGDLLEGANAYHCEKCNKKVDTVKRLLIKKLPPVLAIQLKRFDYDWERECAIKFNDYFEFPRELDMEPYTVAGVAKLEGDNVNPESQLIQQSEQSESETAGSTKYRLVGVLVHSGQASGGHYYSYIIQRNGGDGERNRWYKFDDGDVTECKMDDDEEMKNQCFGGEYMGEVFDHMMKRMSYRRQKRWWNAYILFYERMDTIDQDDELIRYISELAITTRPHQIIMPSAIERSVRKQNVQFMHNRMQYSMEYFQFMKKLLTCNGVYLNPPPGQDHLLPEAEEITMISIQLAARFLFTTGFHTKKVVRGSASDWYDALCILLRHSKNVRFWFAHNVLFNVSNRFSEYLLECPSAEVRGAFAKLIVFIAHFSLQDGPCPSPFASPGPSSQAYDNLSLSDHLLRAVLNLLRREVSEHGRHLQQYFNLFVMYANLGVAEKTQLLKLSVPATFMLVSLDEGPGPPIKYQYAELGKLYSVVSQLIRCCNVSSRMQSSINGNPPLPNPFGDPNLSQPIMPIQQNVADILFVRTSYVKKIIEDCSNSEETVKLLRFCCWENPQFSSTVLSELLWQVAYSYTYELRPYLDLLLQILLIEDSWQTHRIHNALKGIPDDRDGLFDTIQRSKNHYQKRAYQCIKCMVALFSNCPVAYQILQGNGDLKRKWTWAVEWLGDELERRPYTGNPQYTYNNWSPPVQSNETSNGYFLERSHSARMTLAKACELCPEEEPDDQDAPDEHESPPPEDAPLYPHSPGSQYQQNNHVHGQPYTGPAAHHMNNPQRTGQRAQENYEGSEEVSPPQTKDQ
In short: (§1)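 Fragment (200 µM) or vehicle was incubated for 3 h with triplicate HEK293T lysate samples of 495 µg, which were then treated with Biotin-Ahx-Ub-VS at 0.5 µM final for 1 h. Labelled DUBs were enriched on NeutrAvidin, digested with LysC and trypsin, and analysed by diaPASEF LC-MS/MS. Values are average log2 fragment/vehicle ratios from an unpaired t-test on global-median-normalised Spectronaut label-free quantities, using proteins with ≥2 unique peptides.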

[2] = molecular target: UniProt O00487
Sequence of UniProt O00487 (O00487 whole entry): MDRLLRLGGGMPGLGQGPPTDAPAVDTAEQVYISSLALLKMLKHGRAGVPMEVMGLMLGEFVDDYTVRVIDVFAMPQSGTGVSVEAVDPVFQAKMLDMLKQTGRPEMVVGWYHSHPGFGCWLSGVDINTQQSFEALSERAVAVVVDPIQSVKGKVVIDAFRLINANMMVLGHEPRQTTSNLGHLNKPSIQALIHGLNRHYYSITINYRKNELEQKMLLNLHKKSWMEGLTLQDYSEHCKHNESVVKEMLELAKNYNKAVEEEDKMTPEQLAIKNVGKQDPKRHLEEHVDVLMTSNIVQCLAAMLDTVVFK
In short: as §1

[3] = molecular target: UniProt O00507
In short: as §1

[4] = molecular target: UniProt P51784
Sequence of UniProt P51784 (P51784 whole entry): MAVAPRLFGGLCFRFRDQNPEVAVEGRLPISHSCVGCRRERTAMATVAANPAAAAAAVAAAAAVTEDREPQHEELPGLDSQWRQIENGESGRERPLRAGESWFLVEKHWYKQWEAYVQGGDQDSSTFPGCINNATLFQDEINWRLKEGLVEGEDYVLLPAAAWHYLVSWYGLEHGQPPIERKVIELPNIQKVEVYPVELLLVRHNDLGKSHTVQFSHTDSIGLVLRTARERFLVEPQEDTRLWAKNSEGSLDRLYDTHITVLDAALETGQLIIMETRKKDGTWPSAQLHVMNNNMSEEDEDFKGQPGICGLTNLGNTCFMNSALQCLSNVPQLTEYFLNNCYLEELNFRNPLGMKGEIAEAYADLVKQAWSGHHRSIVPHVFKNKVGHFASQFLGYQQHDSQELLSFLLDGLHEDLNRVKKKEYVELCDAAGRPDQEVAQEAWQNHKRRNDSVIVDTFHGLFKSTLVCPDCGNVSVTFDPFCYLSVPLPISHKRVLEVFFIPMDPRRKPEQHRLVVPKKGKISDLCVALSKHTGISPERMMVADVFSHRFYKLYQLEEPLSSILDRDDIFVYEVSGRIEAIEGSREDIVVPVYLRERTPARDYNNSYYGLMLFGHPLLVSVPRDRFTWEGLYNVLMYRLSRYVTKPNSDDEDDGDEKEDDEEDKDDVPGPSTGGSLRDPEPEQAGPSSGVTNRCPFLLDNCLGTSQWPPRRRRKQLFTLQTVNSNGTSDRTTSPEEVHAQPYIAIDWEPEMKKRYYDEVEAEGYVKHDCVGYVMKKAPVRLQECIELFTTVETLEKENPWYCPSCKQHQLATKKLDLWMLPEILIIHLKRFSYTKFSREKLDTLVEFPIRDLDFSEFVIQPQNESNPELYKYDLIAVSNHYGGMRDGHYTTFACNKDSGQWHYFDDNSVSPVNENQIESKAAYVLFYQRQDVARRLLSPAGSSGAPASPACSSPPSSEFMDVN
In short: as §1

[5] = molecular target: T1, UniProt Q5T2D3
T1 sequence (whole entry): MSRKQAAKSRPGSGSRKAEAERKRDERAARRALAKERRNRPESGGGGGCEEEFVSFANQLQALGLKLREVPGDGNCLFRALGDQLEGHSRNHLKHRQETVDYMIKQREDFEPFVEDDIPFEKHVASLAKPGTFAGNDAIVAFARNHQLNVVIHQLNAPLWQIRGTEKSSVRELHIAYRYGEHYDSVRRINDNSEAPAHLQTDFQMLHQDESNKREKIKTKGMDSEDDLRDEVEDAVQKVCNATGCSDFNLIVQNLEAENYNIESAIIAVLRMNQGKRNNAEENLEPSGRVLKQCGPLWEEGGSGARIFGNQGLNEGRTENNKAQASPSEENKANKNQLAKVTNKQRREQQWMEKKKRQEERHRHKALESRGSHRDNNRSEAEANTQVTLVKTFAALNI
In short: as §1

[6] = molecular target: T2, UniProt Q8TE49
T2 sequence (whole entry): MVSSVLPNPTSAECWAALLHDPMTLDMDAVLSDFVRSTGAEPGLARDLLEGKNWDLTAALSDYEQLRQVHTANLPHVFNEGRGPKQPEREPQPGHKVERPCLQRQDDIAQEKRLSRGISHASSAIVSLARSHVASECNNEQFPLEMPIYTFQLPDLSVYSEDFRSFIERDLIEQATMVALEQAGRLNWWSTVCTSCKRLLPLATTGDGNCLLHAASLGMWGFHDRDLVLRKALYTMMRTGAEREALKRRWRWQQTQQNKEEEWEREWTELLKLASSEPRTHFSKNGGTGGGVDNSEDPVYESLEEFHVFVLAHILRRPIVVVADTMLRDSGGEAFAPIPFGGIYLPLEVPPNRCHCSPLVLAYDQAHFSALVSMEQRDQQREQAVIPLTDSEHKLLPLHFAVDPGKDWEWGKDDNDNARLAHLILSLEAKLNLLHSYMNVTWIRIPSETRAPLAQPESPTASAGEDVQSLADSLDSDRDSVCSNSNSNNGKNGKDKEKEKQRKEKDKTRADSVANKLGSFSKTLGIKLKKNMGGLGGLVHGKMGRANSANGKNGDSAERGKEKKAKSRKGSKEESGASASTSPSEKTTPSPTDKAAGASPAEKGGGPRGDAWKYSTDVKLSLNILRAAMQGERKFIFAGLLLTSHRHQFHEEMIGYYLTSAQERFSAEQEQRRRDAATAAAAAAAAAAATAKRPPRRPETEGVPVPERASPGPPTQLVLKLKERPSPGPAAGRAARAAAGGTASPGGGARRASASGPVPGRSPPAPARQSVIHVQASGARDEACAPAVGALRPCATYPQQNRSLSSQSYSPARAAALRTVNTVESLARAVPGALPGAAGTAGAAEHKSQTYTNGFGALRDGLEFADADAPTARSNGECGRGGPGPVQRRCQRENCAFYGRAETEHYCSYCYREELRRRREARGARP
In short: as §1

[7] = molecular target: T3, UniProt Q9P2H5
T3 sequence (whole entry): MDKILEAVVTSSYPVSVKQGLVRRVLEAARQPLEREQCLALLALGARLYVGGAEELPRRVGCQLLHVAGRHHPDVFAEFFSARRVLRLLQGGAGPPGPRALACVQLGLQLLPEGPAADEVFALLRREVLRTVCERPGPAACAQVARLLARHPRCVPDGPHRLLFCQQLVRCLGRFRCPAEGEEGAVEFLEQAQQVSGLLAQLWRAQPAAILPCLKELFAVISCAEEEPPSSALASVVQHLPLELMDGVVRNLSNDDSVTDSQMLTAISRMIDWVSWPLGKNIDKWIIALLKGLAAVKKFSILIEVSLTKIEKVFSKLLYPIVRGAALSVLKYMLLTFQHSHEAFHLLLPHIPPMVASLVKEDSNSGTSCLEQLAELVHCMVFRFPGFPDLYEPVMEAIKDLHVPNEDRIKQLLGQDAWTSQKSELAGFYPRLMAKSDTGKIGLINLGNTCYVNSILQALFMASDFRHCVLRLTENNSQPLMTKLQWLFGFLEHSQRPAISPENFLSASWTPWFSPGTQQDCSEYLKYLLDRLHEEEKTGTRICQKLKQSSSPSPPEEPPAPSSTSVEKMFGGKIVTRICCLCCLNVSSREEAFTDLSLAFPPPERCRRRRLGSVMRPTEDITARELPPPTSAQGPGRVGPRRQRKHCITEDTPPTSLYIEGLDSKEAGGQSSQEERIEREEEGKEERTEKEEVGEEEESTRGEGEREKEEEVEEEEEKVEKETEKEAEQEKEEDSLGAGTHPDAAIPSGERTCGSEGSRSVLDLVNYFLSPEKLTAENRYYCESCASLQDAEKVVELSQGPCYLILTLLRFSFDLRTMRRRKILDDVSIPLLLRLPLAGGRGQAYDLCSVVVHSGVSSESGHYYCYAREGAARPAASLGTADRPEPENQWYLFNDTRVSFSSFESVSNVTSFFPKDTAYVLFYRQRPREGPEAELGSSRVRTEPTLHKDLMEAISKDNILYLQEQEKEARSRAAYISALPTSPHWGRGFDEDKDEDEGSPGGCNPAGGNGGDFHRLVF
In short: as §1

[8] = molecular target: T4, UniProt Q9UGI0
T4 sequence (whole entry): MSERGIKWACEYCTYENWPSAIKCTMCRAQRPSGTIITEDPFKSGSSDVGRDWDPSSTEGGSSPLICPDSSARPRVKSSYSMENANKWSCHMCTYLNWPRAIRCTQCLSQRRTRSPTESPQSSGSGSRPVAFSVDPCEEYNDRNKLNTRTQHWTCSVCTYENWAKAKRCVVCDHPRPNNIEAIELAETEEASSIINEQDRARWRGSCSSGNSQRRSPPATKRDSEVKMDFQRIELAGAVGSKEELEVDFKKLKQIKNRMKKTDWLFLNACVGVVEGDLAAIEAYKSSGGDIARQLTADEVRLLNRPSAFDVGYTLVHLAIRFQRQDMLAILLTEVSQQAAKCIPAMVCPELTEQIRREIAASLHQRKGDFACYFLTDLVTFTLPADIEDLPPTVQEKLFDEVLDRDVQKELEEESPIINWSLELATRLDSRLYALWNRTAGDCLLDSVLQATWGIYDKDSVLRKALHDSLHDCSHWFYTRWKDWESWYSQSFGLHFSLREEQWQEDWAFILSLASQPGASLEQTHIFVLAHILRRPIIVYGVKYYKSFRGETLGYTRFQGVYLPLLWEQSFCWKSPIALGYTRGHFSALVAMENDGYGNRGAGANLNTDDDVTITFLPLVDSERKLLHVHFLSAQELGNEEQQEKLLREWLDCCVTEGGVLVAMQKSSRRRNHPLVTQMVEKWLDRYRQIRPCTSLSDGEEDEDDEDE
In short: as §1

[9] = molecular target: T5, YOD1 (UniProt Q5VVQ6)
T5 sequence (whole entry): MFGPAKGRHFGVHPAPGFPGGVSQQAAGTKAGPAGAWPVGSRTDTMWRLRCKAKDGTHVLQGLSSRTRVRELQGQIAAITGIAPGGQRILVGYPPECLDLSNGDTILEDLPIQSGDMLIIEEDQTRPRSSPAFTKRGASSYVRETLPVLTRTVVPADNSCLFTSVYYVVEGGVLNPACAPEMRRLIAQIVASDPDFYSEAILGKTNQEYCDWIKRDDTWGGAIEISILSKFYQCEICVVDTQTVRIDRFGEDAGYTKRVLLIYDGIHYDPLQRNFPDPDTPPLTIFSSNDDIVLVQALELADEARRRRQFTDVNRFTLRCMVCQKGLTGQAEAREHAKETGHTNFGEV
In short: as §1

Measured: log2 ratio of Biotin-Ahx-Ub-VS probe labelling

CCc1c[nH]c(CNC(=O)CCl)n1.Cl
inactive: [1] -0.236 | [2] -0.193 | [3] -0.772 | [4] -0.123 | [5] -0.363 | [6] -0.324 | [7] -0.147 | [8] -0.736 | [9] -0.491
